Among the test systems are SK-MEL-2 melanoma; EKVX NSCLC; SN12C renal; UO-31 renal; TK-10 renal; ACHN renal; A498 renal; CCRF-CEM leukemia; MOLT-4 leukemia; SR leukemia; RPMI-8226 leukemia; OVCAR-8 ovarian; OVCAR-5 ovarian; OVCAR-4 ovarian; SK-OV-3 ovarian; IGROV1 ovarian; OVCAR-3 ovarian; HS 578T breast; NCI/ADR-RES ovarian.
Assay in all cases: NCI-60 one-dose screen, 48 h (100 = growth as untreated, 0 = no growth, -100 = all killed)
Holding throughout (conditions): 10 µM unless noted

Molecules are shown by their SMILES. The panel holds about 83,000 compounds, 20% with a hit somewhere; the sample as a whole holds those more often.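 A percent growth of 40 corresponds to 60% growth inhibition; 0 means no net growth; -100 means all cells died. Active threshold: below 10.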 Unmarked numbers belong to inactive results. Activity calls are given as the source filed them.

The results in this text go back to PubChem BioAssay (NCI).

In the case of `Cc1cccc(NCS(=O)(=O)O)c1`, the growth is 109% in the experiment on SK-MEL-2 melanoma; 98.7% with EKVX NSCLC; 112% in the experiment with SN12C renal; 93% with UO-31 renal; 98.5% in the experiment on TK-10 renal; 107% with ACHN renal. For the same compound, the growth was 111% with A498 renal; 102% in the experiment with CCRF-CEM leukemia; 102% with MOLT-4 leukemia; 107% in the experiment with SR leukemia; 102% in the experiment with RPMI-8226 leukemia; 88.6% in the experiment with OVCAR-8 ovarian. The growth with OVCAR-5 ovarian is 107%; in the experiment with OVCAR-4 ovarian it was 109%; in the experiment on SK-OV-3 ovarian, 97.4%; in the experiment on IGROV1 ovarian, 102%; in the experiment with OVCAR-3 ovarian it was 116%; in the experiment with HS 578T breast it was 104%. Besides, the growth in the experiment on NCI/ADR-RES ovarian was 105%.

Take `COc1cc(/C=C/C(=O)N2CCC=CC2=O)cc(OC)c1OC`: the growth was 74.9% with SK-MEL-2 melanoma; 57.1% in the experiment on EKVX NSCLC; 45.1% in the experiment on SN12C renal; 57.7% with UO-31 renal; 38.7% in the experiment on TK-10 renal; -7.71% (active) in the experiment on ACHN renal. Moreover, the growth in the experiment on A498 renal was 98.7%; with CCRF-CEM leukemia it was 15%; in the experiment on MOLT-4 leukemia, 42.1%; with SR leukemia it was 10.3%; with RPMI-8226 leukemia, -11.3% (active); with OVCAR-8 ovarian, 4.06% (active). Besides, the growth was 86.6% in the experiment on OVCAR-5 ovarian; 48.8% with OVCAR-4 ovarian; 105% with SK-OV-3 ovarian; 30.9% with IGROV1 ovarian; 18.5% in the experiment with OVCAR-3 ovarian; 84.5% in the experiment on HS 578T breast. Moreover, the growth in the experiment with NCI/ADR-RES ovarian was 67.2%.

As to `COc1cc2ncnc(Oc3ccc(NC(=O)Nc4ccc(CN5CCOCC5)c(C(F)(F)F)c4)c4ccccc34)c2cc1OC`, the growth was 52.1% with SK-MEL-2 melanoma; 16% in the experiment on EKVX NSCLC; 8.87% (active) in the experiment with SN12C renal; -11.9% (active) in the experiment with UO-31 renal; 12.7% in the experiment with TK-10 renal; -3.27% (active) with ACHN renal. The growth in the experiment with A498 renal is -11.3% (active); in the experiment on CCRF-CEM leukemia it was 20.1%; in the experiment on MOLT-4 leukemia, -20.7% (active); in the experiment with SR leukemia it was 17.1%; in the experiment with RPMI-8226 leukemia it was -20.4% (active); in the experiment on OVCAR-8 ovarian, 18.9%. The growth with OVCAR-5 ovarian is 50.1%; with OVCAR-4 ovarian it was 13.7%; with SK-OV-3 ovarian, -6.16% (active); with IGROV1 ovarian, 6.05% (active); in the experiment on OVCAR-3 ovarian, 31.9%; with HS 578T breast, 45.5%. Moreover, in the experiment with NCI/ADR-RES ovarian, the growth was 21.8%.

On to `C=C1C(=O)O[C@H]2[C@H]1CC/C(COC(=O)c1ccccc1)=C\CC[C@@]1(C)O[C@@H]21`, for which the growth in the experiment with SK-MEL-2 melanoma is 15%; in the experiment with EKVX NSCLC, 11.5%; with SN12C renal, -22.4% (active); with UO-31 renal it was -95.7% (active); with TK-10 renal, -0.228% (active); with ACHN renal it was -83.7% (active). Besides, the growth in the experiment with A498 renal was 99.4%; in the experiment on CCRF-CEM leukemia, -26% (active); in the experiment with MOLT-4 leukemia, -22.2% (active); in the experiment on SR leukemia, -14.1% (active); in the experiment with RPMI-8226 leukemia it was -36.4% (active); in the experiment with OVCAR-8 ovarian, -34.3% (active). Also, the growth in the experiment on OVCAR-5 ovarian is 2.5% (active); in the experiment with OVCAR-4 ovarian it was 5.21% (active); with SK-OV-3 ovarian it was 95.4%; with IGROV1 ovarian it was -24.9% (active); in the experiment on OVCAR-3 ovarian, -44.5% (active); in the experiment with HS 578T breast, 44%. In addition, in the experiment with NCI/ADR-RES ovarian, the growth is 36.2%.

For the compound `Nc1nc(Nc2ccc(OCc3cccc(F)c3)cc2)c2c(n1)[nH]c1ccc(O)cc12`, the growth in the experiment on SK-MEL-2 melanoma is -63% (active); in the experiment with EKVX NSCLC, 10.5%; in the experiment with SN12C renal, -69.3% (active); in the experiment on UO-31 renal, -93.5% (active); in the experiment with TK-10 renal, -9.4% (active); with ACHN renal it was -26.8% (active). Moreover, the growth in the experiment with A498 renal is 75.9%; with CCRF-CEM leukemia it was -9.7% (active); with MOLT-4 leukemia, -28% (active); with SR leukemia, -48.3% (active); with RPMI-8226 leukemia it was -37.5% (active); in the experiment on OVCAR-8 ovarian, -61.7% (active). Besides, the growth in the experiment on OVCAR-5 ovarian was 0.474% (active); with OVCAR-4 ovarian, -62.2% (active); with SK-OV-3 ovarian, -1.21% (active); in the experiment with IGROV1 ovarian, -21.8% (active); in the experiment with OVCAR-3 ovarian, -86.4% (active); in the experiment with HS 578T breast, -21.9% (active). In the experiment on NCI/ADR-RES ovarian, the growth was 32.3%.

For the compound `O=c1c(-c2ccc3c(c2)OCO3)coc2c(CO)c(O)ccc12`, the growth with SK-MEL-2 melanoma was -66.3% (active); in the experiment on EKVX NSCLC, 3.55% (active); in the experiment with SN12C renal, -3.58% (active); with UO-31 renal, -81.9% (active); in the experiment on TK-10 renal, -15.2% (active); with ACHN renal it was -30.5% (active). Also, the growth was -26.7% (active) in the experiment on A498 renal; 1.63% (active) with CCRF-CEM leukemia; 90.3% with MOLT-4 leukemia; 13.4% in the experiment on SR leukemia; 2.57% (active) in the experiment with RPMI-8226 leukemia; 24.3% in the experiment with OVCAR-8 ovarian. The growth in the experiment on OVCAR-5 ovarian was 35.8%; in the experiment on OVCAR-4 ovarian it was 41.7%; in the experiment with SK-OV-3 ovarian, -18.3% (active); in the experiment on IGROV1 ovarian, 5.08% (active); with OVCAR-3 ovarian it was -55.1% (active); with HS 578T breast, 6.65% (active). For the same compound, the growth in the experiment with NCI/ADR-RES ovarian is 52%.

`Cc1ccn2cc(Cc3cc(=O)oc4c3ccc3ccccc34)c(=O)nc2c1`: the growth in the experiment on SK-MEL-2 melanoma was 80.6%; with EKVX NSCLC, 92.5%; in the experiment on SN12C renal, 96.4%; in the experiment with UO-31 renal, 80.2%; in the experiment with TK-10 renal, 124%; with ACHN renal it was 95.5%. In addition, the growth in the experiment on A498 renal was 111%; in the experiment with CCRF-CEM leukemia, 95.8%; with MOLT-4 leukemia it was 87.9%; in the experiment on SR leukemia, 92.7%; in the experiment with RPMI-8226 leukemia it was 93.3%; in the experiment on OVCAR-8 ovarian, 100%. Moreover, the growth in the experiment with OVCAR-5 ovarian is 102%; in the experiment with OVCAR-4 ovarian, 101%; with SK-OV-3 ovarian, 90.1%; with IGROV1 ovarian it was 97%; in the experiment on OVCAR-3 ovarian it was 104%; with HS 578T breast, 95.2%.

For `O=C1c2ccccc2C(=O)c2c(NCCN=Cc3c(O)ccc4ccccc34)cccc21`, the growth in the experiment on SK-MEL-2 melanoma is 107%; with EKVX NSCLC, 73.3%; in the experiment with SN12C renal, 85.2%; with UO-31 renal it was 49.9%; in the experiment on TK-10 renal it was 94.2%; in the experiment with ACHN renal, 65.3%. In addition, the growth in the experiment on A498 renal was 80.7%; in the experiment on CCRF-CEM leukemia it was -46.1% (active); in the experiment with MOLT-4 leukemia it was 76.9%; in the experiment with SR leukemia, 32%; in the experiment on RPMI-8226 leukemia, 78.7%; in the experiment with OVCAR-8 ovarian, 69.9%. In addition, the growth is 112% with OVCAR-5 ovarian; 94.3% in the experiment with OVCAR-4 ovarian; 84.2% in the experiment with SK-OV-3 ovarian; 65.5% with IGROV1 ovarian; 83.7% in the experiment with OVCAR-3 ovarian; 82.7% in the experiment with HS 578T breast. Moreover, the growth in the experiment on NCI/ADR-RES ovarian was 85.5%.
